Test results as given in the supplement of paper PMC11732987, “Enantioselective OTUD7B fragment discovery through chemoproteomics screening and high-throughput optimisation” (Communications Chemistry, 2025).

Key:
Assay in all cases: log2 ratio of Biotin-Ahx-Ub-VS probe labelling (fragment/DMSO); higher = less target engagement (more negative = stronger competition), active = hit call of the paper (q ≤ 0.05, log2 ratio ≤ -1)
Conditions in all cases: compound concentration: 200 uM; treatment time: 3 h
USP34 = USP34 (UniProt Q70CQ2)
Chain of USP34 (Q70CQ2 whole entry, the tested form may be a part): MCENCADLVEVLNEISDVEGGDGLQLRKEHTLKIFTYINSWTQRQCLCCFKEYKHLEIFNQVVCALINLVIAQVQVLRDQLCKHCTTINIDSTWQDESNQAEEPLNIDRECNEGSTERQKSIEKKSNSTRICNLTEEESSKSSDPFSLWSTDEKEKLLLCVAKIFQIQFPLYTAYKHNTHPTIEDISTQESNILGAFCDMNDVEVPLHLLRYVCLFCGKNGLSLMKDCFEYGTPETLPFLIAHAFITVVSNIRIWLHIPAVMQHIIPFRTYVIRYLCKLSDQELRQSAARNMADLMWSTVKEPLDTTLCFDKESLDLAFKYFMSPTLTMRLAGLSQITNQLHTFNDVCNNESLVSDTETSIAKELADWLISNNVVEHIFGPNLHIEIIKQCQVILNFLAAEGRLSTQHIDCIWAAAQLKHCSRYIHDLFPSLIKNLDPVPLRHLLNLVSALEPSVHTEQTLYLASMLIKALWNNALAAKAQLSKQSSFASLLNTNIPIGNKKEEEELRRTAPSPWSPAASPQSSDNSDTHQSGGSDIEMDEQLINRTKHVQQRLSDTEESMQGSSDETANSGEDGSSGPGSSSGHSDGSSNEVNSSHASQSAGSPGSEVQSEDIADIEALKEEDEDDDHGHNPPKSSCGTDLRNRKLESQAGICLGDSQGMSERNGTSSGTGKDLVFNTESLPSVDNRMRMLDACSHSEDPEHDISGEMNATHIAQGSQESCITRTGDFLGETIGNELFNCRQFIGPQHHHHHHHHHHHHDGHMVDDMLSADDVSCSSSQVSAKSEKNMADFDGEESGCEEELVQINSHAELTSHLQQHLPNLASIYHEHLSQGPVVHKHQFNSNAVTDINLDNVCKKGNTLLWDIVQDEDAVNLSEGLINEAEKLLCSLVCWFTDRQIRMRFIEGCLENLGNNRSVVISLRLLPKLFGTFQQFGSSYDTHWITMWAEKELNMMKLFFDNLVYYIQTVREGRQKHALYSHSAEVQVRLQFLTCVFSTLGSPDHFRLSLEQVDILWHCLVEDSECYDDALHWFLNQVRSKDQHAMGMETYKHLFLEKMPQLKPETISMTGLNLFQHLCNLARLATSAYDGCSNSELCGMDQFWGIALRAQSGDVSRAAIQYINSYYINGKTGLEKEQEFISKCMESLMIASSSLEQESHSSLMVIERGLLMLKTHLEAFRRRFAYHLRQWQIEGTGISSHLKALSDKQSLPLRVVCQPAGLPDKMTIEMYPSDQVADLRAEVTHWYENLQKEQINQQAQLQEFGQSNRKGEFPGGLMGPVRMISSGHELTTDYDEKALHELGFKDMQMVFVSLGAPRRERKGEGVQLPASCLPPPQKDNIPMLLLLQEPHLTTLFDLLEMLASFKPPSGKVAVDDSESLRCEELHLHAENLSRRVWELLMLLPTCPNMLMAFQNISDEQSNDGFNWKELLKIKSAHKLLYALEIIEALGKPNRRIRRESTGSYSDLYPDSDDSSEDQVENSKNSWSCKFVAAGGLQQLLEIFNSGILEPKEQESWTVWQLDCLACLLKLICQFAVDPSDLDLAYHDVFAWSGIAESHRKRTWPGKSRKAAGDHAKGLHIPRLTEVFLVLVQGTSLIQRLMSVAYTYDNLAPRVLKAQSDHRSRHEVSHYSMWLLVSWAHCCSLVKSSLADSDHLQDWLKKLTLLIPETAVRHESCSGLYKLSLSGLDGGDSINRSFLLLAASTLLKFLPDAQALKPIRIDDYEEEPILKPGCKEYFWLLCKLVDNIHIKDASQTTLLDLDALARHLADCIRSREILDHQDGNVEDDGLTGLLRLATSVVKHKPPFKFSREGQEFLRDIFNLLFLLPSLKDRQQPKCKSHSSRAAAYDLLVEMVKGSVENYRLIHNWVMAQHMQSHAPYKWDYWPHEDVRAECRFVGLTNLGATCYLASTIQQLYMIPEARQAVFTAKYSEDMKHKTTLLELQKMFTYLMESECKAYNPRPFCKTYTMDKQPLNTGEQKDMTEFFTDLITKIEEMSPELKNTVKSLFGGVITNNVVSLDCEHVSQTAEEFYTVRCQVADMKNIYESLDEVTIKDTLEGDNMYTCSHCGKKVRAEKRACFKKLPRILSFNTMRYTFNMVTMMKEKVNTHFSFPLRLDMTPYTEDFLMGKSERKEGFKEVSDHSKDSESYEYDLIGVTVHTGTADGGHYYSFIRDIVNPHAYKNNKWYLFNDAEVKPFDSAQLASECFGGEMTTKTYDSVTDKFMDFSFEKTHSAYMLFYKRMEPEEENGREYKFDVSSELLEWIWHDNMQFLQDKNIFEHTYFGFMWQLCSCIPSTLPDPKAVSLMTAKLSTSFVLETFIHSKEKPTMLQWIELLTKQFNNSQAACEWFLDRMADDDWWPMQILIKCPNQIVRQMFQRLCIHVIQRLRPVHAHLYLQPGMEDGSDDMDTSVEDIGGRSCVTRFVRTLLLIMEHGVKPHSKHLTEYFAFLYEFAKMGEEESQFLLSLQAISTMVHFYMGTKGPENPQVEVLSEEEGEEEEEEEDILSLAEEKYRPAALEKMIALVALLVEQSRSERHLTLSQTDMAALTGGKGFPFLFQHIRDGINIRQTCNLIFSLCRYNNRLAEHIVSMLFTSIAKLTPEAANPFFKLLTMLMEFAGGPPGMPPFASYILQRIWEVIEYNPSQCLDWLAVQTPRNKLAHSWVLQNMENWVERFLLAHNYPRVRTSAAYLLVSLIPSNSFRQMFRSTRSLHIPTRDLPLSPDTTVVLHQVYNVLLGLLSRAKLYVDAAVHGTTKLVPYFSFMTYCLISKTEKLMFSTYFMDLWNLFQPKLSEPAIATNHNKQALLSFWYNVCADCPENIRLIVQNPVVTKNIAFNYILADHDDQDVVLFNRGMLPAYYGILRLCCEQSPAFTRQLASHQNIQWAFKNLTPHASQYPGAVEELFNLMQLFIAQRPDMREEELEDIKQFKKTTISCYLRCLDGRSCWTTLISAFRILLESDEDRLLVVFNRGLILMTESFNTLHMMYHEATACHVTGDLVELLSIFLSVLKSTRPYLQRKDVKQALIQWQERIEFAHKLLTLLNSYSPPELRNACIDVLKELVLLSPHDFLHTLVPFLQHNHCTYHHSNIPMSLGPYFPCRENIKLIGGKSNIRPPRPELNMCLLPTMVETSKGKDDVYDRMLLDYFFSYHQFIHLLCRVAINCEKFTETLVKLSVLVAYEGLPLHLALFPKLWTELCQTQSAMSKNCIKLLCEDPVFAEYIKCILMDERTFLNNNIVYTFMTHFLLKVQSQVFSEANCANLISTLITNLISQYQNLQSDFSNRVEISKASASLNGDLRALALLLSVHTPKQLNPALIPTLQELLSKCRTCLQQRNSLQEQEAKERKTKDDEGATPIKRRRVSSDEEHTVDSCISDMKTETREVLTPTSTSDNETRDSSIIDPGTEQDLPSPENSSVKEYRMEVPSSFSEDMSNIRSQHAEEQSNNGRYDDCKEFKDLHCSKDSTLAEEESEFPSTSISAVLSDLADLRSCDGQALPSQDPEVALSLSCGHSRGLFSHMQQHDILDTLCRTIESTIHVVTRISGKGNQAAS
Method in brief: (§1)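 Global-median-normalised Spectronaut label-free quantities were compared by unpaired t-test, and values are average log2 ratios of fragment over vehicle. Only proteins with ≥2 unique peptides were used. HEK293T lysate (495 µg per sample) was treated in triplicate with fragment at 200 µM or vehicle for 3 h and then with Biotin-Ahx-Ub-VS at 0.5 µM final for 1 h. Labelled DUBs were then NeutrAvidin-enriched, digested with LysC and trypsin, and run by diaPASEF LC-MS/MS.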

USP36 = target: T1, USP36 (UniProt Q9P275)
T1 sequence (whole entry): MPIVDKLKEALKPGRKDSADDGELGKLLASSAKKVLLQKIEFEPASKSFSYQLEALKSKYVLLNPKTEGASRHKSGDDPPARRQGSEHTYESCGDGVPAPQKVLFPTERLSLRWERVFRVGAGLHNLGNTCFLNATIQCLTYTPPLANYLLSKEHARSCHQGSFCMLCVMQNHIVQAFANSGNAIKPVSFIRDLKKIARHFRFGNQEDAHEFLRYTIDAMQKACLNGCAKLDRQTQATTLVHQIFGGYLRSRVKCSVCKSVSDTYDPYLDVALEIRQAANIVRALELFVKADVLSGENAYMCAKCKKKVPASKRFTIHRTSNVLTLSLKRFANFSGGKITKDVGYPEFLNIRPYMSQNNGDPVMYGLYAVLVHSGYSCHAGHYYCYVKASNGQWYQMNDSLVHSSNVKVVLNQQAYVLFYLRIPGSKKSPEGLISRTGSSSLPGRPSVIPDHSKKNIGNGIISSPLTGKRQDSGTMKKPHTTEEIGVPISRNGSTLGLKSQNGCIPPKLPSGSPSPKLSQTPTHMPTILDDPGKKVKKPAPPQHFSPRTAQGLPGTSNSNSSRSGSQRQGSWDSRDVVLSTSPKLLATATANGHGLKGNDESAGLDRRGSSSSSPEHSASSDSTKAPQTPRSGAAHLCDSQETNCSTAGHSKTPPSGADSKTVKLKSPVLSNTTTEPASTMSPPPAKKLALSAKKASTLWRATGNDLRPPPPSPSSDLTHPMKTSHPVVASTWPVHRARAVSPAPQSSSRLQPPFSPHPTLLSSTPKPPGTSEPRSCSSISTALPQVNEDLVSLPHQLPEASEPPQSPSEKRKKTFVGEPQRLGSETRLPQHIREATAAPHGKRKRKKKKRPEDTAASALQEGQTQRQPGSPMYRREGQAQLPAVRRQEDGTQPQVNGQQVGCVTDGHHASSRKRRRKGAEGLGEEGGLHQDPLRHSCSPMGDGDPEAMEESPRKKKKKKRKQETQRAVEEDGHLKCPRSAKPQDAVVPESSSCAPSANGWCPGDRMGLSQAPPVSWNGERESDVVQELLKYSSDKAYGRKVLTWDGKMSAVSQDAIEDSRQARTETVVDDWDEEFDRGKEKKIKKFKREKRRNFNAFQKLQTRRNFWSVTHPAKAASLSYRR
Method in brief: as §1

USP38 = target: T2, USP38 (UniProt Q8NB14)
T2 sequence (whole entry): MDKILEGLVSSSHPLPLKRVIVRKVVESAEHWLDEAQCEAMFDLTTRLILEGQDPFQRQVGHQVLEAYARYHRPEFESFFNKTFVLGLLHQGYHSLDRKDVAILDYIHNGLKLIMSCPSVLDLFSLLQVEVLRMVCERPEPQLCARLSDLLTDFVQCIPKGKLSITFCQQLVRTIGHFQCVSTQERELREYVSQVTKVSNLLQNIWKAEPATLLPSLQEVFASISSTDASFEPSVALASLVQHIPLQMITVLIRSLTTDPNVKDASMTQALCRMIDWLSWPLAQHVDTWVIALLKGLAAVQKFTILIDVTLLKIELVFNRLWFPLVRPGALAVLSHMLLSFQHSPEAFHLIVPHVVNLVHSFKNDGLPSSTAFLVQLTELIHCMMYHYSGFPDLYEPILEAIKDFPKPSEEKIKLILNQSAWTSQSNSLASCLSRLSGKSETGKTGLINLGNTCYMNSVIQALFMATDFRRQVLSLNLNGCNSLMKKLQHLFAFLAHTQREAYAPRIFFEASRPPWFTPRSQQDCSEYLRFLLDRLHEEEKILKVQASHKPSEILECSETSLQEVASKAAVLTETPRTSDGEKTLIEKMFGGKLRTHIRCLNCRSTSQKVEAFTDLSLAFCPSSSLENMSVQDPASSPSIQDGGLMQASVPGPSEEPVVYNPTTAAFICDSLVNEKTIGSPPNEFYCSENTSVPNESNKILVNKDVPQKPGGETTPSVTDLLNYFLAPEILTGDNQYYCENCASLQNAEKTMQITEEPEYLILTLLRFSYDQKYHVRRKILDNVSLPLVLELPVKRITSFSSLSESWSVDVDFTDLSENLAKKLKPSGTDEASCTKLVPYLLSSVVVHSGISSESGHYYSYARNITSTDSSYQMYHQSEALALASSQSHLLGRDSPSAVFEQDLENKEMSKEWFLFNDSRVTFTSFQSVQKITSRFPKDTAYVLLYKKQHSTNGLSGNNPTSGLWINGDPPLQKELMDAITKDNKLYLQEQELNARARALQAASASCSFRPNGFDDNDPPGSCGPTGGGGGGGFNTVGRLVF
Method in brief: as §1

USP39 = target: T3, USP39 (UniProt Q53GS9)
T3 sequence (whole entry): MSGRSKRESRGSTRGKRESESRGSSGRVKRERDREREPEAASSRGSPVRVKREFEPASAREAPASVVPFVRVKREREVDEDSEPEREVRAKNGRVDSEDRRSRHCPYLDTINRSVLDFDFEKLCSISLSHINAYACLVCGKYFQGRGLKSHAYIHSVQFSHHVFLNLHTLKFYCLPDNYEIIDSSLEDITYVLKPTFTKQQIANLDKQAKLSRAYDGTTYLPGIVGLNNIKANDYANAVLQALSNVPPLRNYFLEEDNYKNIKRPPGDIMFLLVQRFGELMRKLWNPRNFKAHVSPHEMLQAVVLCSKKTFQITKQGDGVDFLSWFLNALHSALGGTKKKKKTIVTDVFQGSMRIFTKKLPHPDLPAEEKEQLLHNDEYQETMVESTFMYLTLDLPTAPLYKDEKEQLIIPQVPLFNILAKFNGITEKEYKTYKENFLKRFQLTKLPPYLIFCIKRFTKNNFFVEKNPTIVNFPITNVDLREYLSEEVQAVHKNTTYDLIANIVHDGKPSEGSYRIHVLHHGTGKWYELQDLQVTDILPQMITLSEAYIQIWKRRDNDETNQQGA
Method in brief: as §1

USP4 = target: T4, USP4 (UniProt Q13107)
T4 sequence (whole entry): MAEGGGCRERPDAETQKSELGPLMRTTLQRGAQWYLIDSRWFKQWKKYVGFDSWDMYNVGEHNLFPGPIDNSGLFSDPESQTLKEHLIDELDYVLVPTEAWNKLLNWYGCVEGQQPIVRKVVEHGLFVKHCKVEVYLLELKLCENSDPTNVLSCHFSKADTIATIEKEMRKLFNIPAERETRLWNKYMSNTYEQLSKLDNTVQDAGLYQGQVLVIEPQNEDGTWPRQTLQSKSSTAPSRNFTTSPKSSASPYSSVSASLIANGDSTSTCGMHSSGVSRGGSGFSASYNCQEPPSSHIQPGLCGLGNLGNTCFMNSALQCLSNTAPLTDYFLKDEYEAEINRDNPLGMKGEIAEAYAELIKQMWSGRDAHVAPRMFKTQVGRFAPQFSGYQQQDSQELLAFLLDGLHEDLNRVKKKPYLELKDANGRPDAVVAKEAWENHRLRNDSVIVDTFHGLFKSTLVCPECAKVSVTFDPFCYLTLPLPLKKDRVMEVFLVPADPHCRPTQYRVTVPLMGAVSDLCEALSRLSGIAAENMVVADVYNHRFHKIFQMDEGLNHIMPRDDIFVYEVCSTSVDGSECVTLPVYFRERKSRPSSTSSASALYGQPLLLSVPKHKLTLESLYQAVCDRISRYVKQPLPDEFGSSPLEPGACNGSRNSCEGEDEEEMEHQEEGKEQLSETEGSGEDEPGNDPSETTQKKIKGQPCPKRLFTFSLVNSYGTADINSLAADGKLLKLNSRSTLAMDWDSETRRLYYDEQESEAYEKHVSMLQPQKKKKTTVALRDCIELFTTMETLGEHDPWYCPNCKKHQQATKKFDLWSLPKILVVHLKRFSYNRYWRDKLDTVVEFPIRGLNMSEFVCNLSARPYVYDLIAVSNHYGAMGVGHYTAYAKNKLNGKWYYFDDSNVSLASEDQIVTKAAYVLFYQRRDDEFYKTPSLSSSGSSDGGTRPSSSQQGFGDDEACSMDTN
Method in brief: as §1

Measured: log2 ratio of Biotin-Ahx-Ub-VS probe labelling

O=C(CCl)N1CCC(c2ccn[nH]2)C1 (stereo not given)
inactive: USP34 0.0363 | USP36 -0.353 | USP38 -0.148 | USP39 0.00596 | USP4 -0.113
